MBD2 DNA inh: inhibitors of MBD2 binding to methylated DNA, primary screen, biochemical, TR-FRET, DNA-binding domain, human; MBD2 binding to methylated oligonucleotide; hit rate 0.31% among 370,000; Methyl-CpG-binding domain protein 2 (Homo sapiens), Q9UBB5; inhibition, % at 4.4 µM; AID 686964, 2013; in the data active = inhibition above about 13%
PRMT1 FP inh: PRMT1 methyltransferase inhibitors, primary screen, biochemical, fluorescence polarization; inhibition, % at 2.79 µM; hit rate 1.3% among 370,000; AID 652257, 2013; recombinant PRMT1, activity-based probe fluorescence polarization; Protein arginine N-methyltransferase 1 (Homo sapiens), Q99873;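 active = inhibition above about 21% made by adding two undisclosed values, limit read from the data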
UHRF1 binding: UHRF1 methylated DNA binding inhibitors, primary screen, counter-screen for MBD2 inhibitor project, biochemical, TR-FRET, human UHRF1, single concentration; E3 ubiquitin-protein ligase UHRF1 (Homo sapiens), Q96T88; UHRF1 binding to methylated oligo; inhibition, % at 4.4 µM; hit rate 0.75% among 370,000; in the data active = inhibition above about 21%;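 also: UHRF1 SRA domain binding a hemimethylated CpG hairpin DNA probe; 0% = median of test compound wells and 100% = reference inhibitor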
Target sequence (Q96T88 whole entry, looked up, the tested form may be a part): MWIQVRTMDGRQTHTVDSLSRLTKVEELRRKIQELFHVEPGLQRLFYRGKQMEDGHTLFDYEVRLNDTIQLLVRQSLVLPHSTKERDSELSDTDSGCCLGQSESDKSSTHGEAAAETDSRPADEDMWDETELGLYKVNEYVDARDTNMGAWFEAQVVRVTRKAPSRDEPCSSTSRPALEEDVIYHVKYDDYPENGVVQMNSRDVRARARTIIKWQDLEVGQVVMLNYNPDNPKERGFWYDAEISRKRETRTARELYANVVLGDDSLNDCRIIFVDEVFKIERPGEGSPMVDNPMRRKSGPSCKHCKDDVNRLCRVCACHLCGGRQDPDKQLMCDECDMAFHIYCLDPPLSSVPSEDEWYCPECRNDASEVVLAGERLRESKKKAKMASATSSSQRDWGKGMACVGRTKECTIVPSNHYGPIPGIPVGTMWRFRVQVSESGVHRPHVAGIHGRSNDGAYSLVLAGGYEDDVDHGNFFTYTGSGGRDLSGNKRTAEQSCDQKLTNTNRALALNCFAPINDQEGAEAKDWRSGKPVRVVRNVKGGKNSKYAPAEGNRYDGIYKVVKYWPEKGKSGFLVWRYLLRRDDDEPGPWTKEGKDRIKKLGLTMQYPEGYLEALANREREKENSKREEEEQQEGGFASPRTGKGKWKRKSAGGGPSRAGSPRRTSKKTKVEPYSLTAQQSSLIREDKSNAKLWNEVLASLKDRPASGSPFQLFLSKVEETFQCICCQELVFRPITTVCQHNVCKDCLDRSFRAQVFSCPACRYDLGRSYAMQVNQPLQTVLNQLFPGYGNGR
LEDGF integ inh: blockers of LEDGF/p75-dependent integrase strand transfer – biochemical, TR-FRET, high throughput, primary screen. TR-FRET IN-LEDGF/p75 DNA integration, Eu/Cy5. inhibition, % at 3.7 µM. hit rate 0.64% among 370,000. AID 743269, 2014;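 active = inhibition above the screen-wide mean plus 3 SD, cut at about 13% in these data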;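 also: signal is the Cy5 over europium emission ratio at 671 and 618 nm; 0% = plate median of compound wells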
An asterisk follows results filed as active; ! = not confirmed by another sample. Hits are enriched below; roughly 2.5% of the tested compounds scored in any of these assays.

SMILES | MBD2 DNA inh | PRMT1 FP inh | UHRF1 binding | LEDGF integ inh
Cc1occc1-c1nnc(SCC(=O)N2CCCc3ccccc32)n1Cc1ccco1 | 4 | 3 | 22* | 0
CCC1CCc2sc(C(=O)N(C)CC(=O)Nc3cccc(OC)c3)cc2C1 (stereo not given) | -5 | -2 | 66* | 3
CC(C)CN1C(=O)NC(NS(=O)(=O)c2ccc(N)cc2)(C(F)(F)F)C1=O (stereo not given) | 3 | 24* | -1 | 1
COc1ccc(Nc2nc3ccccc3nc2-n2nc(C)cc2C)cc1 | 0 | 2 | 1 | -3
CCc1nc2ccc(C(=O)N3CCN(C(=O)c4ccco4)CC3)cn2c1N(C)C(=O)C1CCCCC1 | -3 | -1 | 4 | 2
NC(=O)c1ccc(-n2nnnc2SCC(=O)Nc2ccc(F)cc2)cc1 | -2 | 2 | 2 | 0
CSc1nc(=S)c2[nH]c(=S)[nH]c2[nH]1 | -4 | 88* | -3 | 3
O=C(CCS(=O)(=O)c1ccc(F)cc1)Nc1nc(-c2ccccn2)cs1 | 5 | -2 | 21* | -1
O=C(Nc1nccs1)C1CCCN1S(=O)(=O)c1ccc(Cl)cc1 (stereo not given) | 3 | 0 | 25* | -1
O=C(Cn1cnc2ccccc2c1=O)Nc1ccccc1N1CCOCC1 | 0 | 3 | 0 | 2
NNC(=O)C1CC1(c1ccccc1)c1ccccc1 (stereo not given) | 5 | 3 | 23* | -3
Cc1ccn2c(CC(C)(C)C)c(-c3ccc(F)cc3)nc2c1 | 4 | -2 | 22* | 8
CC(NC(=O)COC(=O)COc1ccc(C(=O)c2ccccc2)cc1)c1ccccc1 (stereo not given) | 0 | 2 | 1 | 1
CC(=O)Nc1sc(N/N=C\c2ccc(O)cc2)nc1-c1cccs1 | 9 | 23* | 5 | -4
COC(=O)c1ccc(Cn2cnc3cnccc32)cc1 | 0 | 2 | 25* | -4
Cc1nc(C(F)(F)F)ccc1C(=O)N1CCCC1(C)C(=O)NCC(C)C (stereo not given) | 2 | 3 | 3 | -2
CN(C)S(=O)(=O)c1cccc(NC(=S)Nc2cc(Cl)cc(Cl)c2)c1 | 1 | 3 | 0 | -5
COC(=O)/C(C(C)=O)=C(\C=C\N(C)C)N(C)C | -1 | -2 | -2 | 0
Cc1c(NC(=O)CSCc2ccc(Br)cc2)c(=O)n(-c2ccccc2)n1C | -4 | 2 | 0 | 1
Cc1nnn(C23CC4CC(CC(CC(=O)Nc5ccc(C)c(Cl)c5)(C4)C2)C3)n1 | 2 | 6 | 27* | 1
Nc1cc2nc3ccccc3oc-2cc1=O | -8 | 24* | -7 | 13
COc1ccc(C(=O)NNC(=O)c2snnc2C)cc1 | -1 | -3 | 3 | 3
Cc1cccc(OCCOC(=O)c2ccc(F)c(S(=O)(=O)N3CCOCC3)c2)c1 | 6 | 4 | 41* | -5
COc1ccccc1OC(C)C(=O)Nc1ccccc1C(=O)NCc1cccnc1 (stereo not given) | 2 | 2 | -1 | -3
CC1(C)CC(=O)C=C(NC2=CC3OC(c4ccccc4)OCC3OC2=O)C1 (stereo not given) | 0 | 10 | 22* | -2
SMILES | MBD2 DNA inh | PRMT1 FP inh | UHRF1 binding | LEDGF integ inh
Clc1ccc2nc(CN3CCCCC3)cn2c1 | 1 | 0 | 27* | 4
Cc1c(C(Nc2ccccn2)c2ccccc2)c(=O)n(-c2ccccc2)n1C (stereo not given) | 8 | -1 | 22* | -1
COC(=O)c1ccc2nc(-c3ccc(C#N)cc3)c(Cc3ccsc3)n2c1 | 5 | 4 | 22* | 0
C=C[C@H]1CN2CC[C@H]1C[C@@H]2[C@@H](O)c1ccnc2ccc(OC)cc12 | 4 | 5 | 42*! | 0
Cc1ccccc1N1CCN(S(=O)(=O)c2ccc3c(c2)oc(=O)n3C)CC1 | -6 | -3 | -3 | 4
Fc1ccc(-c2ccnc(=S)[nH]2)cc1 | 3 | 23* | 3 | 3
Nc1ccc2c(S(=O)(=O)O)cccc2c1S(=O)(=O)O | 0 | 14 | 5 | 2
O=C(CN1CCN(c2nc(-c3ccccc3)cs2)CC1)Nc1ccc(Cl)cc1 | -1 | -1 | 1 | 0
CC(=O)C1=C(c2cccc([N+](=O)[O-])c2)N(C(C)=O)n2c(C)nnc2S1 | 2 | 75* | 12 | 1
COc1ccc(NC(=O)CN2C(=O)NC(C)(c3ccccc3)C2=O)cc1Cl (stereo not given) | 9 | 5 | 0 | -3
CCCCc1c(O)nc(SCC(=O)c2ccccc2)n(-c2ccccc2C)c1=O | -1 | 17 | -1 | 5
COC(=O)c1ccc2nc(-c3ccc(C#N)cc3)c(Cc3cccc(Cl)c3)n2c1 | 3 | 1 | 21* | 1
COc1cccc(N2CC(NC(=O)c3cccc4ccccc34)CC2=O)c1 (stereo not given) | -4 | 1 | 34* | -2
Cc1ccc(/C=C/S(=O)(=O)NCC(=O)OCC(=O)Nc2ccc(C(N)=O)cc2)cc1 | 4 | 4 | 23* | -1
N#Cc1ccccc1OCc1cn(CC(=O)c2ccc(O)cc2)nn1 | 13 | 7 | 22* | 3
O=C(c1cc2nc(C3CC3)cc(C(F)F)n2n1)N1CCOCC1 | 3 | -1 | 21* | 4
COc1ccc(N2CCCN(CC(=O)Nc3ccc(Cl)c(Cl)c3)CC2)cc1 | -7 | 8 | -2 | 1
O=C(CSc1nc2ccccc2c(=O)[nH]1)Nc1ccc(S(=O)(=O)N2CCCC2)cc1 | 3 | 23* | 0 | 1
CCn1c(=O)cc(SCC(=O)NCCCN2CCN(c3ccc(F)cc3)CC2)c2ccccc21 | -2 | -2 | 21* | -1
Cc1ccc(C(=S)N2CCN(Cc3ccccc3)CC2)cc1 | -6 | 22* | -2 | -1
COc1ccc2cc(C(=O)NCc3ccco3)c(=O)oc2c1 | 0 | -2 | -12 | 3
CC(=O)Nc1ccc(S(=O)(=O)/N=C2\C(=O)c3ccccc3C([O-])=C2n2cc[n+](-c3ccccn3)c2)cc1 | -4 | 3 | 44* | 5
COC(=O)[C@@]1(Cc2ccccc2)[C@H]2C(=O)N(C)C(=O)[C@H]2[C@H]2CN(C)C(=NCc3ccccc3)N21 | -5 | 1 | 1 | -3
O=C(NC1CCCCC1)Oc1cc2oc(=O)sc2cc1Br | -1 | 82* | 12 | 3
CCCCCCC/C=C(\C)[C@@H](O)[C@@H](C)C(=O)N1CCC[C@@H]1C(=O)O | 6 | -4 | 18 | 7
Cc1ccc(C(=O)NC2CCS(=O)(=O)C2)cc1S(=O)(=O)N1CCCCCC1 (stereo not given) | 1 | -2 | 23* | 5

Source: PubChem BioAssay (The Scripps Research Institute Molecular Screening Center)
